Assay results published in PubChem BioAssay.
A number with no mark means an inactive call. How the calls were made is not given here.

The molecules below were run against Pantothenate synthetase (Mycobacterium tuberculosis (strain ATCC 25618 / H37Rv)) (UniProt P9WIL5) (assay: Coupled enzyme confirmation of inhibitors against recombinant Mtb PanC (AID 375;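 further: 0% = full reaction with vehicle and 100% = no enzyme background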)). Conditions: coupled enzyme assay; at 10 µM, stronger effect = higher value.
Sequence of Pantothenate synthetase (Mycobacterium tuberculosis (strain ATCC 25618 / H37Rv)) (P9WIL5 whole entry, looked up): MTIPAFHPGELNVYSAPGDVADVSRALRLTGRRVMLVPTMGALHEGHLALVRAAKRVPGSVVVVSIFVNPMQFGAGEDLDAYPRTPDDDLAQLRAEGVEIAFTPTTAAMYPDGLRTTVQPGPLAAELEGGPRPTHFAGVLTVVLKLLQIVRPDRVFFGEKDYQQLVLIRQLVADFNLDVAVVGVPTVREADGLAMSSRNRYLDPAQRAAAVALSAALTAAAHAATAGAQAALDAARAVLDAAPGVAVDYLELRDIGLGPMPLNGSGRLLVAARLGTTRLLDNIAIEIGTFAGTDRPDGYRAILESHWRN
Molecule `C=CCn1c(=O)n(CCOC)c(=O)c2sc3ccccc3c21` has an inhibition of 0%.
`CCCCn1c(CN(C)Cc2ccccc2)nc2c1c(=O)n(C)c(=O)n2C` showed an inhibition of 0%.
Work on `COc1ccc(CC(=O)N2CCOCC2)cc1OC` yielded an inhibition of 2%.
`CCC1CCCCN1C(=O)Cn1c(C(=O)OC)cc2sc(Cl)cc21` (stereo not drawn) was tested, and the inhibition was 0%.
In the case of `CCCOc1ccc2ccccc2c1/C=N/n1cnnc1`, the inhibition is reported as 5%.
For `COC(=O)CSc1nnc(-c2ccc(OC)cc2OC)o1`, the inhibition was 0%.
`CCN1CCCC1CNC(=O)c1cc2c(=O)n(C)c3ccccc3c2n1C` (stereo not drawn) was tested, and the inhibition was 0%.
Work on `CCn1cc(C(=O)NCCCOC)c(=O)c2cc(S(=O)(=O)N(C)C)ccc21` yielded an inhibition of 0%.
For `CC(=O)c1sc(NC(=O)C2COc3ccccc3O2)nc1C` (stereo not drawn), the inhibition was 3%.
Work on `CN1CCN(CCCNC(=O)C2CC(=O)N(C3CCCCC3)C2)CC1` (stereo not drawn) yielded an inhibition of 4%.
Molecule `O=C1OC(c2ccc(O)cc2)(c2ccc(O)cc2)c2ccccc21` has an inhibition of 4%.
Molecule `O=S(=O)(Nc1ccccn1)c1ccc(Oc2ccccc2)cc1` has an inhibition of 1%.
In the case of `c1ccc2c(SCc3cn4cccnc4n3)ncnc2c1`, the inhibition is reported as 2%.
For `CCCC(=O)Nc1nnc(CC(=O)OCC)s1`, the inhibition was 3%.
For `COC(=O)c1cc(=O)n2c(-c3ccc(OC)cc3)csc2n1`, the inhibition was 3%.
Molecule `CCCNC(=O)Nc1ccccc1C(=O)Nc1ccc(OC)cc1` has an inhibition of 2%.
Work on `CC(C)(C)NC(=O)Cn1nnnc1-c1nonc1N` yielded an inhibition of 4%.
In the case of `CCc1nn(CC(=O)NCCCN2CCc3ccccc3C2)c(=O)c2cc3sccc3n12`, the inhibition is reported as 8%.
